# Laboratory results taken from ChEMBL document CHEMBL2218924, “A broad activity screen in support of a chemogenomic map for kinase signalling research and drug discovery” (Biochem J, 2013).
# Assays:
# [1] = biological target: Serine/threonine-protein kinase PAK 4 (Homo sapiens) (UniProt O96013); details: at 1 µM
# [2] = biological target: Serine/threonine-protein kinase PAK 4 (Homo sapiens) (UniProt O96013); details: at 10 µM
# [3] = biological target: Serine/threonine-protein kinase PAK 5 (Homo sapiens) (UniProt Q9P286); details: at 1 µM
# [4] = biological target: Serine/threonine-protein kinase PAK 5 (Homo sapiens) (UniProt Q9P286); details: at 10 µM
# [5] = biological target: Serine/threonine-protein kinase PAK 6 (Homo sapiens) (UniProt Q9NQU5); details: at 1 µM
# [6] = biological target: Serine/threonine-protein kinase PAK 6 (Homo sapiens) (UniProt Q9NQU5); details: at 10 µM
# [7] = biological target: PAS domain-containing serine/threonine-protein kinase (Homo sapiens) (UniProt Q96RG2); details: at 10 µM
# [8] = biological target: Activated CDC42 kinase 1 (Homo sapiens) (UniProt Q07912); details: at 1 µM
# [9] = biological target: Activated CDC42 kinase 1 (Homo sapiens) (UniProt Q07912); details: at 10 µM
# [10] = biological target: ALK tyrosine kinase receptor (Homo sapiens) (UniProt Q9UM73); details: at 1 µM
# [11] = biological target: ALK tyrosine kinase receptor (Homo sapiens) (UniProt Q9UM73); details: at 10 µM
# [12] = biological target: T1, Activin receptor type-1B (Homo sapiens) (UniProt P36896); details: at 1 µM
# T1 sequence (whole entry): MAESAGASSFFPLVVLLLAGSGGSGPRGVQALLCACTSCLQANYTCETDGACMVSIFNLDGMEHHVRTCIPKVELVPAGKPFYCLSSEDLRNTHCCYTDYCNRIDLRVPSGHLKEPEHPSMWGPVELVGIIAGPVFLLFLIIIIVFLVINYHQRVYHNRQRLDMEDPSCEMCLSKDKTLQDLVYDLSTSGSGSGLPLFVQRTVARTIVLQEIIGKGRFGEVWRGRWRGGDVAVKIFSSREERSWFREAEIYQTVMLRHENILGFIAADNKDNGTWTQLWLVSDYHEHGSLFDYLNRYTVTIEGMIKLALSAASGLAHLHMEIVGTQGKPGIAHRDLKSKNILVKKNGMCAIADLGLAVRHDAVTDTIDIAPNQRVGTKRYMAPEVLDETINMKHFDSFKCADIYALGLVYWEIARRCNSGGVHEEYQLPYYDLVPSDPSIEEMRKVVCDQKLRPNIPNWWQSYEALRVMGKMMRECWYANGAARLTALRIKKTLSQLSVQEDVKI
# [13] = biological target: T1, Activin receptor type-1B (Homo sapiens); details: at 10 µM
# [14] = biological target: T2, AMP-activated protein kinase (AMPK) alpha-1/beta-1/gamma-1 (Homo sapiens) (UniProt P54619+Q9Y478+Q13131); details: at 1 µM
# [15] = biological target: T2, AMP-activated protein kinase (AMPK) alpha-1/beta-1/gamma-1 (Homo sapiens); details: at 10 µM
# [16] = biological target: T3, AMP-activated protein kinase, AMPK (Homo sapiens) (UniProt P54646+O43741+P54619+Q9UGJ0+Q9Y478+Q13131+Q9UGI9); details: at 1 µM
# [17] = biological target: T3, AMP-activated protein kinase, AMPK (Homo sapiens); details: at 10 µM
# [18] = biological target: T4, NUAK family SNF1-like kinase 1 (Homo sapiens) (UniProt O60285); details: at 1 µM
# T4 sequence (whole entry): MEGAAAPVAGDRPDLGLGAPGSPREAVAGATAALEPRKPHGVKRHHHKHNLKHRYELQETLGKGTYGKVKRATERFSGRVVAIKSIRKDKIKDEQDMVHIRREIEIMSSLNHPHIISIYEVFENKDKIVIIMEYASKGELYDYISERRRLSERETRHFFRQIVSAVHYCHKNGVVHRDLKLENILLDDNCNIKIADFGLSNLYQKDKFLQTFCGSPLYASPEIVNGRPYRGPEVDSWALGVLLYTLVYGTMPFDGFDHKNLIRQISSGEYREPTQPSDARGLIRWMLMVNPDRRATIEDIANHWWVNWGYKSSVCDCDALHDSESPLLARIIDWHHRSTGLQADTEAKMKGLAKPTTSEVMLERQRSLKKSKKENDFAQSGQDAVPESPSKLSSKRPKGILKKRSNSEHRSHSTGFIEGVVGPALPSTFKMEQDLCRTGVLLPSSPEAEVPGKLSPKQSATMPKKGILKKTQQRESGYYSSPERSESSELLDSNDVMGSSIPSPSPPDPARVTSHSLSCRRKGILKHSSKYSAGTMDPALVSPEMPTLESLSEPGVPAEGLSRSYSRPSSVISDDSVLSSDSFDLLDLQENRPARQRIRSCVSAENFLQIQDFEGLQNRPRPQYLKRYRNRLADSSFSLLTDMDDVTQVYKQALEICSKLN
# [19] = biological target: T4, NUAK family SNF1-like kinase 1 (Homo sapiens); details: at 10 µM
# [20] = biological target: T5, Mitogen-activated protein kinase kinase kinase 5 (Homo sapiens) (UniProt Q99683); details: at 1 µM
# T5 sequence (whole entry): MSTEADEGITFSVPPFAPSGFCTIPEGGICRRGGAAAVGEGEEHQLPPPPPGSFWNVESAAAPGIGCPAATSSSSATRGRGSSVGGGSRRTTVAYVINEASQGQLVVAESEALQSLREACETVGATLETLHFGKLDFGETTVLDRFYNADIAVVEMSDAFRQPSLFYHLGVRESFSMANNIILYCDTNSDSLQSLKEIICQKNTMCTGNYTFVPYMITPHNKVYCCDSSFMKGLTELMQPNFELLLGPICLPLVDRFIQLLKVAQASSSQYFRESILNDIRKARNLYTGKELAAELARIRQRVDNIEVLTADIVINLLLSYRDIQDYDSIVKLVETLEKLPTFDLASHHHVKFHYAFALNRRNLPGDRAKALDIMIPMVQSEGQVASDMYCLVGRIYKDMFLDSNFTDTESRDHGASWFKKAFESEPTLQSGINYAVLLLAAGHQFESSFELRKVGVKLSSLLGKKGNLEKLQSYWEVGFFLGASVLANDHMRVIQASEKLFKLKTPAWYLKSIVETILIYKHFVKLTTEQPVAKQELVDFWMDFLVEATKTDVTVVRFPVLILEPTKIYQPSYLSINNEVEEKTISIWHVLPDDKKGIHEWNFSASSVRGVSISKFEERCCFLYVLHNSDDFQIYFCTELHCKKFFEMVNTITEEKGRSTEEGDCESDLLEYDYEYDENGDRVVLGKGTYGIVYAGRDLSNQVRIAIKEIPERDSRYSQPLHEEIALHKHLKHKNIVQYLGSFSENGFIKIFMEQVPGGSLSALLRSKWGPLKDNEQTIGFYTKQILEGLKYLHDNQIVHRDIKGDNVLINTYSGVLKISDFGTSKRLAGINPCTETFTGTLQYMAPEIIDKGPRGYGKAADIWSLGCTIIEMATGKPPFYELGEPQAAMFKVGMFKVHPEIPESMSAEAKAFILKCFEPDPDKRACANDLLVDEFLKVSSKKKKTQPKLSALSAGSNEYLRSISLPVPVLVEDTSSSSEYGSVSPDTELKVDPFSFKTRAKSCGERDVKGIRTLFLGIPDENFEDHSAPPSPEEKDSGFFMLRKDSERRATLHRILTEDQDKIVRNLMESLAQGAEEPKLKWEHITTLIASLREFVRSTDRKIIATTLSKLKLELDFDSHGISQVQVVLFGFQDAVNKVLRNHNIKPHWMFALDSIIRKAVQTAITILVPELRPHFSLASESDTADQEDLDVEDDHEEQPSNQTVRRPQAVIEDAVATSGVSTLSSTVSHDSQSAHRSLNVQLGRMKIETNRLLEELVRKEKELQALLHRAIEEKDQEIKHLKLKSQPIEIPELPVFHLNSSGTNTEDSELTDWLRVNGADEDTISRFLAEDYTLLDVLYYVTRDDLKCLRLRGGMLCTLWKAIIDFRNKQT
# Chain of Activated CDC42 kinase 1 (Homo sapiens) (Q07912 whole entry, looked up): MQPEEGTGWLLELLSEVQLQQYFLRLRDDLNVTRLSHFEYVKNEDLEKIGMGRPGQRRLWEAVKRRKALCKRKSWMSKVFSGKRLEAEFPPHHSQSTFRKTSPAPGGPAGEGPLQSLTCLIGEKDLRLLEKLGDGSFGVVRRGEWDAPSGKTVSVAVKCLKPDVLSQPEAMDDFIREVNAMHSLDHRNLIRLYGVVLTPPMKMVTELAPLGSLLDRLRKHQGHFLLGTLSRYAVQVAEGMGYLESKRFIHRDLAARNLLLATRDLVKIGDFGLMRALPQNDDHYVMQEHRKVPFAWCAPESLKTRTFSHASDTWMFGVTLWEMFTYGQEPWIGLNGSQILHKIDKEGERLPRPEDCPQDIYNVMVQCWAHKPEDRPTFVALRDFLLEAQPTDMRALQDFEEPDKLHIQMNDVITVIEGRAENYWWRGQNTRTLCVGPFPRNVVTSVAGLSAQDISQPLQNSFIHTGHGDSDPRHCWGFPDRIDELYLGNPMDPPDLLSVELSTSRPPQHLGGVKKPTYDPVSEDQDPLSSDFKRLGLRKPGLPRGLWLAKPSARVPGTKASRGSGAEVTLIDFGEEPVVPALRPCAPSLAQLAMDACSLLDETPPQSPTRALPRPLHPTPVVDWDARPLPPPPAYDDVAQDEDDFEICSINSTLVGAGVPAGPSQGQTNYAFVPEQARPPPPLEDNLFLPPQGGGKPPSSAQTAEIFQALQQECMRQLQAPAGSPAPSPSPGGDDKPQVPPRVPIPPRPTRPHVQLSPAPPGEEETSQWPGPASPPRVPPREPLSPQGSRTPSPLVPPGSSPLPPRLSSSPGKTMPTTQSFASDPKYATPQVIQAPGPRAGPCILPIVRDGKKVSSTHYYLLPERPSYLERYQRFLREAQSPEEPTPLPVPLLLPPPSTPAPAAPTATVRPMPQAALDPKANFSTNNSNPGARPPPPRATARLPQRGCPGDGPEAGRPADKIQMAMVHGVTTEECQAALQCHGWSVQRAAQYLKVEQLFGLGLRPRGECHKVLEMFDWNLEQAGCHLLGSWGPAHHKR
# Chain of PAS domain-containing serine/threonine-protein kinase (Homo sapiens) (Q96RG2 whole entry, the tested form may be a part): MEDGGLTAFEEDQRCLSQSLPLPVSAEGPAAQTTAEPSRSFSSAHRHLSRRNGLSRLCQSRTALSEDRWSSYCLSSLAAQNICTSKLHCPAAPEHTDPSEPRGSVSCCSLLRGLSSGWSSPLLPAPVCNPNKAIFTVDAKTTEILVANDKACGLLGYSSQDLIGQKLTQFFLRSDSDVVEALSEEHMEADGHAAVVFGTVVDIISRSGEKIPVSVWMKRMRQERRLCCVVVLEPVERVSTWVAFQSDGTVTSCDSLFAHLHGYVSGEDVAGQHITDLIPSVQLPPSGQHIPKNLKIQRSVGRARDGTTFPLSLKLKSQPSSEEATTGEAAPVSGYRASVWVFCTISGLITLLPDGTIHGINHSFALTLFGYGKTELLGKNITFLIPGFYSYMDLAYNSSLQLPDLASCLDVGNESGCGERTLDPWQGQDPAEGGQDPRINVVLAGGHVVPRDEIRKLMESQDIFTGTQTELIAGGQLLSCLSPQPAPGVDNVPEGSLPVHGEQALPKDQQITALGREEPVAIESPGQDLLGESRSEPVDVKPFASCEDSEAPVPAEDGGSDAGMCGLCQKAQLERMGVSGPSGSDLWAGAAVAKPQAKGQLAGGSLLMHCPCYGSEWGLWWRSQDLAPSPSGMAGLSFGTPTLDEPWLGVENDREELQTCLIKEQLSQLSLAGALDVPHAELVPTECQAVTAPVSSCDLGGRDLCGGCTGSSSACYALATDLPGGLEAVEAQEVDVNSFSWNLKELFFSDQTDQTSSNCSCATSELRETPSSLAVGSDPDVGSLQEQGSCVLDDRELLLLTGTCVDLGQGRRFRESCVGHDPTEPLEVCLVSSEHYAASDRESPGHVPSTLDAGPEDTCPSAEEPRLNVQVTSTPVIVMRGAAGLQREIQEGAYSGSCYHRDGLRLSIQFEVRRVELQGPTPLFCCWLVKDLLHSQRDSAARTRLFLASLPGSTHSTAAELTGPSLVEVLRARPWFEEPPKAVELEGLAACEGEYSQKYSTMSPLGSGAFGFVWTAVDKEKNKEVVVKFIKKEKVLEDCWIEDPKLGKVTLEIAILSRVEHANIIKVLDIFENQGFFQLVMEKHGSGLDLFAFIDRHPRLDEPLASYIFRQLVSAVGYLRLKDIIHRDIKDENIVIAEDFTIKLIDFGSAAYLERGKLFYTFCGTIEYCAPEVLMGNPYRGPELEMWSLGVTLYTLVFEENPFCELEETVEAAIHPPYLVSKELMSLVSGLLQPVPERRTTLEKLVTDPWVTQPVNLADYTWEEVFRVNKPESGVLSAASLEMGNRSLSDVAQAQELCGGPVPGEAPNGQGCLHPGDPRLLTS
# Chain of Serine/threonine-protein kinase PAK 5 (Homo sapiens) (Q9P286 whole entry, looked up): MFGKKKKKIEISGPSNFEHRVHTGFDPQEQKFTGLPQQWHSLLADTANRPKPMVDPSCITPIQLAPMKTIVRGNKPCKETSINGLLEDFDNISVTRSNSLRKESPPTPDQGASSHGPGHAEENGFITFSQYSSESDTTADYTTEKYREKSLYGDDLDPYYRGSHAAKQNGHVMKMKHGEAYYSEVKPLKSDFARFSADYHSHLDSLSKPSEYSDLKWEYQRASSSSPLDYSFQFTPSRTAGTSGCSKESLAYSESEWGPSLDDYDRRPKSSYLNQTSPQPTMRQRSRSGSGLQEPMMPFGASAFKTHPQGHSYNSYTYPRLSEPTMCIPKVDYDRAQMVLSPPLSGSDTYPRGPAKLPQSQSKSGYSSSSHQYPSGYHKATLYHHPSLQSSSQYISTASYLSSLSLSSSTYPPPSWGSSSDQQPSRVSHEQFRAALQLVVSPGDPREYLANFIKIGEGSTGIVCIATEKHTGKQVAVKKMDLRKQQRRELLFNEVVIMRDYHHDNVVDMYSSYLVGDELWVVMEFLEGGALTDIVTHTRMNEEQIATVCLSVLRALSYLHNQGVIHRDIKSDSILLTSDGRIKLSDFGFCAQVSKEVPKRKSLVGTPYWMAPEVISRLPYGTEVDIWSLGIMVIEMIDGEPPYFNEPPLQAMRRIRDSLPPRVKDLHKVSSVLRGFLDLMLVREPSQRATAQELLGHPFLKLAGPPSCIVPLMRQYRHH
# Chain of ALK tyrosine kinase receptor (Homo sapiens) (Q9UM73 19-1620 limits assumed): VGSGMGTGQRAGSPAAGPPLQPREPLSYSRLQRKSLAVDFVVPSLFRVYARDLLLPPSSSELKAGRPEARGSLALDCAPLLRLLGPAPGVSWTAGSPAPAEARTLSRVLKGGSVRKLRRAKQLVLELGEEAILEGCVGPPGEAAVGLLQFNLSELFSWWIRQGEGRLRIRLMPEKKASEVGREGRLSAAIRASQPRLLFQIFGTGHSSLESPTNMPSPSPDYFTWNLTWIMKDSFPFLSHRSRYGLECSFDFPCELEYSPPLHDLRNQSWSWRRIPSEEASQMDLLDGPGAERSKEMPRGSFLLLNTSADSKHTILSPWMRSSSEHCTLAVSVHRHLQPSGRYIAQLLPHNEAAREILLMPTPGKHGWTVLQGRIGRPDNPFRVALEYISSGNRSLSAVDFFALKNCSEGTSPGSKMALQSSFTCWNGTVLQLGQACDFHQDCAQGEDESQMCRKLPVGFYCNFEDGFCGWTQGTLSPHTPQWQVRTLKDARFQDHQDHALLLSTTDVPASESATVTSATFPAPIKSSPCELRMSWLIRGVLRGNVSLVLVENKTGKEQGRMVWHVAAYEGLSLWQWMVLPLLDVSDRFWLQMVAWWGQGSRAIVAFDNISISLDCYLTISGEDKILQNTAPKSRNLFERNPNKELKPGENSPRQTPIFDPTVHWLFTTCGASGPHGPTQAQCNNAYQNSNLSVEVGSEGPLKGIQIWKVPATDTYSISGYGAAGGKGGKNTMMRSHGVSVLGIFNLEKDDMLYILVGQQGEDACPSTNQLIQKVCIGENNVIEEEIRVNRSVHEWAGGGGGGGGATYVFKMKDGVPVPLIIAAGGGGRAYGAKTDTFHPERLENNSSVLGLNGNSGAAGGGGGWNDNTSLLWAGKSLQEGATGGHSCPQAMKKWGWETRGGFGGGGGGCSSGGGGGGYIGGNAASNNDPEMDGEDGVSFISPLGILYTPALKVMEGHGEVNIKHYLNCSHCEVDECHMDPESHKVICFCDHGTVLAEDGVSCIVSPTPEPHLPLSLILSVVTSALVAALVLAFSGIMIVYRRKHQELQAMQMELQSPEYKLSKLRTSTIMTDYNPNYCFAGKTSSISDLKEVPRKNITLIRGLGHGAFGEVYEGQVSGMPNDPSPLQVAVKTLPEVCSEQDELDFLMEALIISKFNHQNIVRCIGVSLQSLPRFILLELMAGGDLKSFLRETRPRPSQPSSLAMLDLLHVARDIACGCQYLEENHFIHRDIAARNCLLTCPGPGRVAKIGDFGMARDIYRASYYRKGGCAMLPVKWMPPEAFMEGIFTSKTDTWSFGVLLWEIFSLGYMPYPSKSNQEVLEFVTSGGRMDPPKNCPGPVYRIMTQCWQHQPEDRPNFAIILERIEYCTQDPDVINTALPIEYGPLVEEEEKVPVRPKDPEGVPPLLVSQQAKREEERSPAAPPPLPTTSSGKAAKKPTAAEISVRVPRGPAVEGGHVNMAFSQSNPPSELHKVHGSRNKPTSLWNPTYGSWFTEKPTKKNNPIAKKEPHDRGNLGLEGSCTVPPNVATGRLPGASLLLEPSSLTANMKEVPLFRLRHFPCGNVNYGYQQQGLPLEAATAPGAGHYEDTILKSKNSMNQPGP
SMILES,residual activity [1],residual activity [2],residual activity [3],residual activity [4],residual activity [5],residual activity [6],residual activity [7],residual activity [8],residual activity [9],residual activity [10],residual activity [11],residual activity [12],residual activity [13],residual activity [14],residual activity [15],residual activity [16],residual activity [17],residual activity [18],residual activity [19],residual activity [20]
CC(C)(C)n1nc(Cc2cccc3ccccc23)c2c(N)ncnc21,88%,61%,88%,77%,98%,79%,71%,6%,2%,89%,49%,129%,60%,103%,72%,89%,74%,105%,92%,111%
O=C1C(Cl)=C(N2C(=O)CCC2=O)C(=O)c2ccccc21,95%,96%,99%,84%,,93%,122%,78%,69%,65%,58%,101%,121%,95%,91%,99%,101%,96%,84%,89%
O=C1Cc2c([nH]c3ccc([N+](=O)[O-])cc23)-c2ccccc2N1,22%,21%,24%,25%,61%,41%,,44%,24%,,,,,48%,40%,18%,36%,10%,9%,106%
O=C1Nc2ccc(Cl)cc2/C1=C/c1cc(Cl)c(O)c(Cl)c1,91%,68%,73%,62%,,,29%,48%,7%,68%,19%,,,79%,40%,77%,40%,69%,50%,93%
O=C(Nc1ccc(Cl)cc1)c1ccccc1NCc1ccncc1,100%,99%,117%,128%,,,,,76%,,,130%,72%,,78%,,72%,,,
CCN(CC)CCNC(=O)c1c(C)[nH]c(/C=C2\C(=O)Nc3ccc(Cl)cc32)c1C,52%,11%,30%,8%,73%,28%,49%,25%,1%,8%,2%,126%,99%,7%,3%,4%,4%,6%,6%,60%
O=c1cc(N2CCOCC2)oc2c1ccc1ccccc12,94%,94%,94%,81%,,94%,88%,90%,77%,81%,,,104%,110%,94%,105%,90%,101%,85%,88%
